Laboratory results from PubChem BioAssay AID1745848 (National Center for Advancing Translational Sciences (NCATS), 2022).
Out of some 2,100 compounds screened, about 940 (45%) were called active. Inconclusive results (about 48%) are left out. The call rests on the fitted dose curve; in most records, active means well fitted inhibition curve with a large enough effect; inconclusive means small, poorly fitted or top-dose-only effect; inactive means no such curve, though single readings can be large or run the other way. The set was probably picked from earlier hits. This is one part of the list.

Experiment: Confirmatory qHTS for Inhibitors of ATXN expression; further: nearly all actives have a fitted effect of over 65% in size
Conditions: ATXN2-luciferase reporter cells, luminescence, 24 h; series mostly up to 11.5 µM
Source text: PI: Daniel Scoles Ph.D. University of Utah School of Medicine, Salt Lake City, Utah MLPCN Grant: NS073009 Spinocerebellar ataxia type 2 (SCA2) is a multisystem neurodegenerative disease caused by a dominantly acting mutation leading to expansion of a polyQ domain in the ataxin-2 protein (ATXN2). SCA2 patients develop progressive ataxia and later lose function in other neuronal systems. Prominent parkinsonian signs develop in some patients. Like many neurodegenerative disorders, no symptomatic or disease-modifying treatments are known. The primary objective of the proposed research is to identify compounds inhibiting ATXN2 expression and to test them for efficacy in SCA2 mouse models. We have developed a cell-based assay paired with an in vivo mouse model using identical luciferase expression constructs. This approach takes advantage of an ATXN2-luciferase transgene, with the luciferase gene flanked by the upstream and downstream portions of the ATXN2 gene. Here we describe a 5-7 dose quantitative high thoroughput screen (qHTS) for compounds lowering ATXN2 expression. We screened the NIH Molecular Libraries Small Molecule Repository (MLSMR) and NCGC's mechanistically annotated (MIPE) and drug repurposing (NPC) collections of compounds for lowering expression of an ATXN2-luciferase reporter in HEK-293 cells. The assay is a multiplexed cell viability assay to ensure target reduction in the absence of cytotoxicity. Secondary qHTS assays included a CMV-luciferase reporter expressed in HEK-293 cells as well as a biochemical assay using recombinant luciferase to detect inhibitors of the reporter enzyme. Compounds that inhibit ATXN2 expression but is not cytotoxic were selected for confirmatory and secondary screens.
PROTOCOL TABLE (as described by Inglese J, Shamu CE and Guy RK. 2007) SEQUENCE No. (e.g., 1, 2, 3, etc.); PARAMETER (e.g., Cells, Incubation, Reagent, etc.); VALUE; DESCRIPTION. 1; Cells; 4 uL; white, solid bottom, 1536-well Greiner assay plate. 2; Incubation; 2 hr; 37 degree C in 5% humidified CO2. 3; Compounds; 23 nL; Kalypsis pintool (Wako USA) equipped with a 1536-well pin head. 4; Incubation; 24 hr; 37 degree C in 5% humidified CO2. 5; Reagent; 1 uL; Gly-Phe-7-Amino-4-trifluoromethylcoumarin. 6; Incubation; 30 min; 37 degree C in 5% humidified CO2. 7; Detection; Fluorescence; ViewLux plate reader (PerkinElmer). 8; Reagent; 3 uL; SteadyGlo luciferase solution (Promega). 9; Incubation; 5 min; room temperature. 10; Detection; Luminescence; ViewLux plate reader (PerkinElmer). NOTES (numbers refer to Sequence numbers above) 1. […] expressing ATXN2-luciferase reporter were suspended in phenol-red free DMEM and dispensed in assay plates using a Multidrop Combi dispenser (Thermo Fisher Scientific). Wells containing medium only were plated on each plate, and values were used to normalize (100% inhibition) in the luciferase and CellTiter-Fluor assays. 2. Assay plates were incubated. Evaporation was prevented by covering assay plates with metal lids containing holes to allow gas diffusion. 3. Compounds were added in a dose response manner with the final concentrations of 57, 11.4, 2.28, 0.46, 0.091, 0.018, 0.0037 uM. Vehicle-only plates, with DMSO being pin-transferred to columns 5-48, were inserted uniformly at the beginning and the end of each library to monitor and record any shifts in assay performance. 5. 125 uM Gly-Phe-7-Amino-4-trifluoromethylcoumarin (MP Biomedicals) working concentration was used at a final concentration of 25 uM. 7. To assess cell viability; the assay plates were read using the ViewLux high-throughput CCD imager (PerkinElmer), wherein single end-point fluorescence measurement was acquired (excitation 405/10; emission 540/25 nm). 8. Detection reagent SteadyGlo Luciferase (Promega) was added to the assay plate. 10. Luminescence is then measured on the ViewLux imager equipped with a clear emission filter using a 2 sec exposure. […]
Potency means the concentration at half of the fitted maximal effect.

Potency, active:
OC(CN1CCCCC1)Cn1c2ccc(Cl)cc2c2cc(Cl)ccc21 (stereo not given) 3.16 µM, CCOC(=O)C1CCN(c2ncnc3c2cnn3-c2ccc(Cl)cc2)CC1 1.26 µM, CCC(c1nnnn1C1CCCC1)N(Cc1cccs1)Cc1cc2cc(C)ccc2[nH]c1=O (stereo not given) 28.2 µM, O=C(/C=C/c1ccccc1)NC(=S)NNC(=O)c1cnccn1 7.94 µM, CCCC(=O)NC(c1ccc(C(C)C)cc1)c1ccc2cccnc2c1O (stereo not given) 0.178 µM, CCCCOc1ccc(C(=O)NNC(=S)NC(=O)CC)cc1 2.82 µM, O=C(Nc1nc(-c2ccc(F)c(F)c2)cs1)Nc1ccc(F)cc1F 1.41 µM, CC(C)CC(N)c1csc(NC(=O)Nc2ccccc2C(C)(C)C)n1 (stereo not given) 3.16 µM, CN(C)c1ccc(C(=O)N/N=C/c2cc(Br)cc(Br)c2O)cc1 1.41 µM, O=C(/C=C/NNC(=O)c1ccccc1)c1ccc([N+](=O)[O-])cc1 3.16 µM, CCCCOc1ccccc1NC(=O)Cn1c(-c2nonc2N)nc2ccccc21 3.98 µM, O=C(CNC(=O)c1ccc2c(c1)OCO2)N/N=C/c1cc(Br)ccc1O 3.55 µM, CCn1c(C)cc(C(=O)CN2C(=O)c3ccccc3S2(=O)=O)c1C 1.26 µM, CCOC(=O)c1c(SCCN2CCCC2)n(-c2ccccc2)c(=S)n(-c2ccccc2)c1=O 2.24 µM, CCC(C)(C)c1ccc(OCCCC[n+]2ccccc2)c(C(C)(C)CC)c1 3.16 µM, O=C(Nc1nc(NC(=O)c2ccco2)n(-c2ccccc2)n1)c1ccccc1 3.16 µM, O=C(Cn1nc2ccccc2n1)N/N=C/c1cc([N+](=O)[O-])ccc1O 3.16 µM, O=[N+]([O-])c1ccc(/C=N/N=C/c2ccc([N+](=O)[O-])o2)o1 6.31 µM, CCOC(=O)c1c(NC(=O)CSc2nnnn2-c2ccccc2)sc2c1CC(C)(C)NC2(C)C 3.55 µM, O=C(N/N=C/c1cc(Br)cc(Br)c1O)c1cccc(N2CCCC2=O)c1 2 µM, COc1ccc(C(=O)C=CNNC(=O)c2ccc(Cl)cc2)cc1 14.1 µM, COc1ccc(Cn2cc3c(-c4ccc(F)cc4)nnc-3c3cc(OC)c(OC)cc32)cc1 1.78 µM, COc1cccc(/C=N/NC(=O)Cn2nc(C)c([N+](=O)[O-])c2C)c1O 14.1 µM, COc1ccc(O)c(/C=N/NC(=O)c2ccc(CSc3nc(C)cc(C)n3)cc2)c1 2.82 µM, N#CC1=C(N)N2C(=C(C#N)C1c1cccc(Br)c1)Nc1ccccc12 (stereo not given) 3.16 µM, O=C(N/N=C/c1ccccc1O)C1CCCC1 28.2 µM, Oc1c(CN2CCOCC2)cc(COCc2ccccc2)c2cccnc12 3.16 µM, CN(c1ccccc1)S(=O)(=O)c1cccc(NC(=O)c2cc(=O)c3ccccc3o2)c1 28.2 µM, Cc1ccc(/C=C2/SC(=S)N(CCCC(=O)Nc3ccc(O)cc3)C2=O)cc1 1.41 µM, CCCCCCn1c2c(c(=N)c3c1CCC3)CCC2 3.98 µM, O=[N+]([O-])c1ccccc1S(=O)(=O)Nc1cccc2cccnc12 10 µM, Cc1ccc(C(=O)N/C(=C/c2ccc(-c3ccc([N+](=O)[O-])cc3)o2)C(=O)NCCCN(C)C)cc1 25.1 µM, COc1ccccc1N1CCN(Cc2cc(Br)c(O)c3ncccc23)CC1 3.55 µM, O=C(NNC(=O)c1cnccn1)c1ccc(Cl)c(Cl)c1 15.8 µM, O=[N+]([O-])c1cc(CN2CCN(c3ccccc3)CC2)c(O)c2ncccc12 3.16 µM, Cc1ccc(C)c(S(=O)(=O)N2CCN(Cc3ccc(O)c4ncccc34)CC2)c1 3.16 µM, O=C(N/N=C\c1cc(Cl)ccc1O)c1ccc(S(=O)(=O)N2CCCCC2)cc1 0.708 µM, COc1cccc(/C=N/Nc2ncnc3c2ncn3Cc2ccccc2)c1O 0.708 µM, O=c1[nH]c(=O)n(C2C[C@H](O)[C@@H](CO)O2)cc1C(F)(F)F (stereo not given in full) 1.26 µM, O=C(Nc1ccc(N2CCN(C(=O)c3ccccc3)CC2)c(Cl)c1)c1ccc(Br)o1 2.51 µM

Potency, inactive:
NS(=O)(=O)c1ccc(Nc2nc(-c3ccc(F)cc3)cs2)cc1, COc1cccc(OC)c1C(=O)OCC(=O)NC(=O)NCc1ccccc1, NS(=O)(=O)c1ccc(N2N=C(c3ccccc3)CC2c2ccc(F)cc2)cc1 (stereo not given), CCN(CC)C(=O)C1=C(C)N(CCC2=CCCCC2)C(=O)C(CC(=O)NC(c2ccccc2)c2ccccc2)C1 (stereo not given), CCc1nc2c(OCCOc3ccc(F)cc3)cccn2c1N(C)C(=O)c1ccco1
